Among all 350,000 compounds or so, about 31,000 (8.9%) were called active. Inconclusive results (about 15%) are left out. The calls are words filed in the database; no cut-off is given here. Many of the other results were omitted from the sample, so actives are more common in it than they were.

The target of this assay is T1, Histone-lysine N-methyltransferase EHMT2 (Homo sapiens) (UniProt Q96KQ7).
T1 sequence (whole entry): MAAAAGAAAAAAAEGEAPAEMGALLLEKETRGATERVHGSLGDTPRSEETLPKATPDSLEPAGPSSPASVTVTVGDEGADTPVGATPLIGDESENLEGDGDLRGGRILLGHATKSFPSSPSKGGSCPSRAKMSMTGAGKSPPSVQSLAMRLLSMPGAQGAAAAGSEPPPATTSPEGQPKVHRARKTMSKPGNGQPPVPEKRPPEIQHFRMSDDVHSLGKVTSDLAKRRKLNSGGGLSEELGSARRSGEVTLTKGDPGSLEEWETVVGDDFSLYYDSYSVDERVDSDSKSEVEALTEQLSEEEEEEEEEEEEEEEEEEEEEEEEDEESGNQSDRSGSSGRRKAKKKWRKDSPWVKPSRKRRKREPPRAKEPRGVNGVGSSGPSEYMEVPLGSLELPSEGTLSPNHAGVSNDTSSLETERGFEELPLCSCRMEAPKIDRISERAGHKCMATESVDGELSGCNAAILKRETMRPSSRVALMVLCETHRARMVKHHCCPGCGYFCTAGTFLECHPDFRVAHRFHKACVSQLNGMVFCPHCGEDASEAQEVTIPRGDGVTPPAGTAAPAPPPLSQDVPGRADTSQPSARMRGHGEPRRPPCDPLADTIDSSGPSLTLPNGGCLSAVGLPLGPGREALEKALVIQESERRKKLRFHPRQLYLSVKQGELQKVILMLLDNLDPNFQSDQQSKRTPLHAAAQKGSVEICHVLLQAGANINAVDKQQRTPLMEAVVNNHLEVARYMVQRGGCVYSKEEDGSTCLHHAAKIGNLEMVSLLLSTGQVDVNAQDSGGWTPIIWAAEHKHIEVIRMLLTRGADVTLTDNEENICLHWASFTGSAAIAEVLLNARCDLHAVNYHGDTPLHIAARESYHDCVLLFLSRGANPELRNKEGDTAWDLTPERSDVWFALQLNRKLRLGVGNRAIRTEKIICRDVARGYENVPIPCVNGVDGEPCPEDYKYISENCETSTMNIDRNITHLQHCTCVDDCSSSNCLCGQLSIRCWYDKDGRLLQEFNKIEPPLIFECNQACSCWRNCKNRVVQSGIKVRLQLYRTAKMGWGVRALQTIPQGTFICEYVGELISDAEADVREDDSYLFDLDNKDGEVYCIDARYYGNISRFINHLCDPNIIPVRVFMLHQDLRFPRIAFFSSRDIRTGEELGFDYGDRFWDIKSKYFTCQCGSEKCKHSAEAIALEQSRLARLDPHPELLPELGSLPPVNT
Briefly: qHTS Assay for Inhibitors of Histone Lysine Methyltransferase G9a. [Related pubchem assays (depositor defined):AID504404]. The format is functional. (In qHTS, concentration-response curves come from the screen itself.)
On to `Cl[Te]1(Cl)OCCO1`, for which the Potency was 7.94 µM (active).

Values taken from ChEMBL document CHEMBL1201862, “PubChem BioAssay data set” (2004).
